# Data: the supplement of paper PMC10849652
# About 7,900 targets were measured; listed, in parts, are those with a hit and a random draw of the rest. About 0.6% of all pairs of compound and target were hits. Values without a mark were called inactive.
# Experiments:
# Experiment in all cases: log2 fold change, soluble protein after heating vs DMSO (PISA); higher = thermal stabilisation; K562 cells, 10 uM, 30 min; active = over 0.2 and 3.5 SD of the protein, either way, in both replicates (recomputed)
# [1] = compound: COC1=CC=C(C=C1)CN2C=CC3=C2C=C(C=C3)C(=O)NO
# Outline: (§1)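 Quantification of soluble protein used TMTpro 16plex LC-MS/MS, with channel sums equalised. Samples were the supernatant after 21,000xg for 90 min of pooled aliquots from K562 cells (2×10^6 cells/mL) treated with 10 μM compound for 30 min, heated for 3 min over 48°C-58°C, and extracted in PBS with 0.5% NP-40 at 4°C. Values, from duplicates, describe thermal stability against control samples on a log2 fold-change scale.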
# filanesib = compound: CON(C)C(=O)N1N=C(c2cc(F)ccc2F)S[C@@]1(CCCN)c1ccccc1 [filanesib]
# Outline: as §1
# zotarolimus = compound: CO[C@H]1C[C@@H]2CC[C@@H](C)[C@@](O)(O2)C(=O)C(=O)N2CCCC[C@H]2C(=O)O[C@H]([C@H](C)C[C@@H]2CC[C@H](n3cnnn3)[C@H](OC)C2)CC(=O)[C@H](C)/C=C(\C)[C@@H](O)[C@@H](OC)C(=O)[C@H](C)C[C@H](C)/C=C/C=C/C=C/1C [zotarolimus]
# Outline: as §1
# idasanutlin = compound: COc1cc(C(=O)O)ccc1NC(=O)[C@@H]1N[C@@H](CC(C)(C)C)[C@](C#N)(c2ccc(Cl)cc2F)[C@H]1c1cccc(Cl)c1F [idasanutlin]
# Outline: as §1
# alisertib = compound: COc1cc(Nc2ncc3c(n2)-c2ccc(Cl)cc2C(c2c(F)cccc2OC)=NC3)ccc1C(=O)O [alisertib]
# Outline: as §1
# [2] = compound: COc1cc2nc(-c3cc(F)ccc3O)nc(N[C@@H]3CNC[C@H]3C(C)(C)O)c2cc1OC
# Outline: as §1
# gefitinib = compound: COc1cc2ncnc(Nc3ccc(F)c(Cl)c3)c2cc1OCCCN1CCOCC1 [gefitinib]
# Outline: as §1
# [3] = compound: COc1cccc2cc(-c3nc([C@H]4CC[C@H](C(=O)O)CC4)n4ncnc(N)c34)[nH]c12
# Outline: as §1
# lapatinib = compound: CS(=O)(=O)CCNCc1ccc(-c2ccc3ncnc(Nc4ccc(OCc5cccc(F)c5)c(Cl)c4)c3c2)o1 [lapatinib]
# Outline: as §1
# pictilisib = compound: CS(=O)(=O)N1CCN(Cc2cc3nc(-c4cccc5[nH]ncc45)nc(N4CCOCC4)c3s2)CC1 [pictilisib]
# Outline: as §1
# [4] = compound: CS(=O)(=O)c1ccc(-c2cnc(N)c(C(=O)Nc3ccccc3)n2)cc1
# Outline: as §1
# crizotinib = compound: C[C@@H](Oc1cc(-c2cnn(C3CCNCC3)c2)cnc1N)c1c(Cl)ccc(F)c1Cl [crizotinib]
# Outline: as §1
# [5] = compound: C[C@H](C1=CC=C(C=C1)C(=O)NC2=C3C=CNC3=NC=C2)N
# Outline: as §1
# duvelisib = compound: C[C@H](Nc1ncnc2nc[nH]c12)c1cc2cccc(Cl)c2c(=O)n1-c1ccccc1 [duvelisib]
# Outline: as §1
# gandotinib = compound: Cc1cc(Nc2cc(CN3CCOCC3)c3nc(C)c(Cc4ccc(Cl)cc4F)n3n2)n[nH]1 [gandotinib]
# Outline: as §1
# tozasertib = compound: Cc1cc(Nc2cc(N3CCN(C)CC3)nc(Sc3ccc(NC(=O)C4CC4)cc3)n2)n[nH]1 [tozasertib]
# Outline: as §1
# [6] = compound: Cc1cc(SCc2sc(-c3ccc(C(F)(F)F)cc3)nc2C)ccc1OCC(=O)O
# Outline: as §1
# doramapimod = compound: Cc1ccc(-n2nc(C(C)(C)C)cc2NC(=O)Nc2ccc(OCCN3CCOCC3)c3ccccc23)cc1 [doramapimod]
# Outline: as §1
# ispinesib = compound: Cc1ccc(C(=O)N(CCCN)[C@@H](c2nc3cc(Cl)ccc3c(=O)n2Cc2ccccc2)C(C)C)cc1 [ispinesib]
# Outline: as §1
# [7] = compound: C[C@@H]1COCCN1C2=NC(=NC(=C2)C3(CC3)S(=O)(=O)C)C4=C5C=CNC5=CC=C4
# Outline: as §1
# Sequence of UniProt Q96GF1 (Q96GF1 whole entry, looked up): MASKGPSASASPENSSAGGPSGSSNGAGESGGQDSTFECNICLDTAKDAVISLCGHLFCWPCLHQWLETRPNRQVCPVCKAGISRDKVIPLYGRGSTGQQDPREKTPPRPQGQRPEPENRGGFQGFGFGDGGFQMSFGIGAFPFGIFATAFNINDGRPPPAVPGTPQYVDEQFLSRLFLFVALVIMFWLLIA
# Sequence of UniProt Q04206 (Q04206 whole entry, looked up): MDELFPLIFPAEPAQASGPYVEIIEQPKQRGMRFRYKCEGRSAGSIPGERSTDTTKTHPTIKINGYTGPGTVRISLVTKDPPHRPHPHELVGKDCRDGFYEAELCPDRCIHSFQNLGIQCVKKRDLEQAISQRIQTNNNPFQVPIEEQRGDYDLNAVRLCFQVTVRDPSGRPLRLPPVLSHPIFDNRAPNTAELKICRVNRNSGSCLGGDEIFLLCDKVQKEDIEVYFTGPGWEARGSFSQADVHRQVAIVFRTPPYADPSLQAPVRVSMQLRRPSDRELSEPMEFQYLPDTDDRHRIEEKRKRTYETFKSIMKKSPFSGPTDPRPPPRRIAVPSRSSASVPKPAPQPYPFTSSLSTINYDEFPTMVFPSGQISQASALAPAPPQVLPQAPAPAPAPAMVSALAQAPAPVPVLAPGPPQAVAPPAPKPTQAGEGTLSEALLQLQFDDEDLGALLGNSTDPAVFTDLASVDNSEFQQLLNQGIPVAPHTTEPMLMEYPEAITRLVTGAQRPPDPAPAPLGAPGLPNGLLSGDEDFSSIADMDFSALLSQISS
# Sequence of UniProt Q15287 (Q15287 whole entry, looked up): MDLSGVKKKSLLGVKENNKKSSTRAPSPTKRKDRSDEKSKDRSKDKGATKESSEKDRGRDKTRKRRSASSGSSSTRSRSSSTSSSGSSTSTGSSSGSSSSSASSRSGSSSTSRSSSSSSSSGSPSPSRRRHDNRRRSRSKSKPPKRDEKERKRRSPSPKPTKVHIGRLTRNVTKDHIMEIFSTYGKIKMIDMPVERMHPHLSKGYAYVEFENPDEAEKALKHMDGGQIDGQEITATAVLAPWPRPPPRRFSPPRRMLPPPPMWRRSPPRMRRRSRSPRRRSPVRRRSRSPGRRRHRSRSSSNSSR
# Sequence of UniProt Q13464 (Q13464 whole entry, looked up): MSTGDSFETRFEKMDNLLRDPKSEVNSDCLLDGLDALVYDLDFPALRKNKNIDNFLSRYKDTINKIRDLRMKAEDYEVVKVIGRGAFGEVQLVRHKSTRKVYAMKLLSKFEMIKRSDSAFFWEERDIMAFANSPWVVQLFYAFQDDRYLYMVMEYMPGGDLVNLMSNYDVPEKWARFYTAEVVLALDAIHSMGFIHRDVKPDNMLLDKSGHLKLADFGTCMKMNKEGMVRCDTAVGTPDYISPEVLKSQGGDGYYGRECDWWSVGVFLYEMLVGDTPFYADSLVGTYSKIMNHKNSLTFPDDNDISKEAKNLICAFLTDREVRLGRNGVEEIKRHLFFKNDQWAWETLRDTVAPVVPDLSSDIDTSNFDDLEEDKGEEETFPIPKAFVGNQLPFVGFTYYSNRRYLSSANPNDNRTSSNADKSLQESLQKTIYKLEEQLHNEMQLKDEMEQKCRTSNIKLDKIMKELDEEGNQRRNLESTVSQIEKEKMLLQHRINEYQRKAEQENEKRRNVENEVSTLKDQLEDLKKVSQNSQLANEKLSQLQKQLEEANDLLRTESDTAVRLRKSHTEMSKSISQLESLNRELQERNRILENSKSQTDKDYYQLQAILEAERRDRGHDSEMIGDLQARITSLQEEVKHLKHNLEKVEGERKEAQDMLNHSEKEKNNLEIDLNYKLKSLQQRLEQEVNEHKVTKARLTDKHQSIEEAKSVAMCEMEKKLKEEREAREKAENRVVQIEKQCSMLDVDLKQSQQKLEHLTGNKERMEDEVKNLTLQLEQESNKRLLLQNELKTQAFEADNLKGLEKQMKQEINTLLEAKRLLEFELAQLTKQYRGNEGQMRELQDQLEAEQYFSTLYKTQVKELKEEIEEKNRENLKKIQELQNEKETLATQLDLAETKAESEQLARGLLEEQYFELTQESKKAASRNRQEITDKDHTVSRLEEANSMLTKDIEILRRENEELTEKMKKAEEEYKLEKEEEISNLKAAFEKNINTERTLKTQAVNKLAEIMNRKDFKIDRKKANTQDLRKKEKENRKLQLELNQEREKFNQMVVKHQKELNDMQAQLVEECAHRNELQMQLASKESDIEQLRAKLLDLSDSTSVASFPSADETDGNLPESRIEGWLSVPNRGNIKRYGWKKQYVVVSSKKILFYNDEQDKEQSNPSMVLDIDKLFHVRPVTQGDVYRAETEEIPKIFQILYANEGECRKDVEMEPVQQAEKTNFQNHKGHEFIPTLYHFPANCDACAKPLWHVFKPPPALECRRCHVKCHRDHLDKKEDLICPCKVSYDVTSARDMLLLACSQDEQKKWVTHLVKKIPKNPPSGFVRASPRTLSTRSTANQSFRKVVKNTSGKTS
# Sequence of UniProt Q96LZ7 (Q96LZ7 whole entry, looked up): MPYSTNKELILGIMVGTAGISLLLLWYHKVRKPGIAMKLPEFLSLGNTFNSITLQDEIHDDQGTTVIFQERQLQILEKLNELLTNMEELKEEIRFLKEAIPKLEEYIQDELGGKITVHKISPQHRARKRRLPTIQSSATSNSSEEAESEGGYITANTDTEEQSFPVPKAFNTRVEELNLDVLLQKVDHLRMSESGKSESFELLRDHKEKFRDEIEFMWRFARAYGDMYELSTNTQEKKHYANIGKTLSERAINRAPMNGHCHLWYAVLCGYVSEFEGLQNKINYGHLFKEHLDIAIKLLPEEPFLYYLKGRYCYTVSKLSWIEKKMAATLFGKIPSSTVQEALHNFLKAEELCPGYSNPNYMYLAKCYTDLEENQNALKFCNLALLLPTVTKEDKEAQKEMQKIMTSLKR
# Sequence of UniProt Q9UKL0 (Q9UKL0 whole entry, looked up): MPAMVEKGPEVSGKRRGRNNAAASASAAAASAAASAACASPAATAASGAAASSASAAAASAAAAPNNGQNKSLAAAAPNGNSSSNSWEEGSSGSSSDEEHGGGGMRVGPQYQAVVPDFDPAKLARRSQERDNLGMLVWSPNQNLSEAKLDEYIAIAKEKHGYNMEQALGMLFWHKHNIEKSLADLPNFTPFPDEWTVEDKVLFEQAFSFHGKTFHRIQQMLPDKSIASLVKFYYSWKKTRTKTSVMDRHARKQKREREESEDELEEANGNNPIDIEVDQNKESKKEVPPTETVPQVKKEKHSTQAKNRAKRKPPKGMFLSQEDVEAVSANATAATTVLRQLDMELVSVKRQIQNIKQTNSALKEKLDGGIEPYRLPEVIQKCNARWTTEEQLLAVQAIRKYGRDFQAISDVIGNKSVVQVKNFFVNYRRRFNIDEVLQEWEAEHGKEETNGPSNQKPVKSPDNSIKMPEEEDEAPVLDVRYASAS
Target,log2 fold change [1],log2 fold change (filanesib),log2 fold change (zotarolimus),log2 fold change (idasanutlin),log2 fold change (alisertib),log2 fold change [2],log2 fold change (gefitinib),log2 fold change [3],log2 fold change (lapatinib),log2 fold change (pictilisib),log2 fold change [4],log2 fold change (crizotinib),log2 fold change [5],log2 fold change (duvelisib),log2 fold change (gandotinib),log2 fold change (tozasertib),log2 fold change [6],log2 fold change (doramapimod),log2 fold change (ispinesib),log2 fold change [7]
SIK3 (UniProt H0Y4E8),-0.015,0.085,-0.073,-0.065,-0.018,0.077,-0.026,0.466,0.036,-0.007,-0.144,0.084,0.027,0.035,0.118,-0.106,-0.056,-0.058,0.185,–
RNPS1 (UniProt Q15287),0.062,0.13,-0.014,0.274,0.024,-0.073,0.04,-0.005,0.075,-0.001,0.018,-0.109,-0.019,-0.091,0.089,0.108,-0.028,-0.104,0.042,0.114
RCOR1 (UniProt Q9UKL0),-0.039,0.002,-0.044,0,0.013,0.003,-0.002,0.015,0.019,0.005,0.011,-0.033,0.071,0.088,-0.046,0.005,0.041,0.001,-0.031,0.095
RPL38 (UniProt P63173),-0.109,0,-0.007,0.055,-0.064,0.061,-0.074,-0.171,0.05,-0.053,-0.039,-0.069,0.077,-0.064,0.144,-0.017,-0.008,0.017,-0.093,-0.258 (active)
ROCK1 (UniProt Q13464),0.037,-0.028,0.003,-0.005,0.067,0.246 (active),-0.012,-0.005,0.012,-0.012,0.016,-0.017,–,-0.019,-0.025,0.015,0.027,-0.025,-0.069,0.042
RELA (UniProt Q04206),0.025,-0.002,0.024,-0.039,-0.028,-0.031,0.023,0.005,0.012,-0.007,0.03,0.036,-0.029,0.018,-0.086,0.059,0.055,–,0.017,0.005
"RAD50, A0A494C0Y7",-0.054,0.001,-0.021,-0.05,0.127,-0.077,–,0.035,-0.142,0.085,0.029,-0.024,0.204,0.067,0.021,-0.042,0.054,0.034,-0.054,–
RNF185 (UniProt Q96GF1),–,–,0.117,-0.143,-0.145,-0.175,0.007,-0.016,-0.111,0.076,–,–,-0.036,–,0.104,-0.112,–,–,-0.024,–
RMDN2 isoform 2 (UniProt Q96LZ7),0.008,–,–,–,0.389,–,-0.418,0.191,–,–,–,0,–,–,–,–,–,0.145,-0.112,–
